# Results taken from the supplement of paper PMC8728848.
# Shown is part of a subset that was picked to be rich in the strongest signals.
# What was measured:
# Assay in all cases: glycan array binding signal (z-score within array); higher = stronger binding
# [1] = system: Fuc(a1-2)Gal(b1-4)[Fuc(a1-3)]GlcNAc(b1-2)[Fuc(a1-2)Gal(b1-4)[Fuc(a1-3)]GlcNAc(b1-4)]Man(a1-3)[Fuc(a1-2)Gal(b1-4)[Fuc(a1-3)]GlcNAc(b1-2)Man(a1-6)]Man(b1-4)GlcNAc(b1-4)GlcNAc; settings: glycan notation: IUPAC condensed, linker removed
# Procedure, shortened: (§1)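 The binding signal is a Z-score computed within each array. Data were drawn from 3228 arrays in the Consortium for Functional Glycomics database, restricted to those with a known protein sequence. Scores were averaged over arrays of the same protein sequence at different concentrations or buffers, and over linkers, and negative values can be taken as non-binding.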
# [2] = system: Fuc(a1-2)[Gal(a1-3)]Gal(b1-4)[Fuc(a1-3)]GlcNAc(b1-3)GalNAc; settings: glycan notation: IUPAC condensed, linker removed
# Procedure, shortened: as §1
# [3] = system: Fuc(a1-2)Gal6S(b1-4)GlcNAc; settings: glycan notation: IUPAC condensed, linker removed
# Procedure, shortened: as §1
# [4] = system: Fuc(a1-2)[Gal(a1-3)]Gal; settings: glycan notation: IUPAC condensed, linker removed
# Procedure, shortened: as §1
# [5] = system: Fuc(a1-2)Gal(b1-4)[Fuc(a1-3)]GlcNAc(b1-3)Gal(b1-4)[Fuc(a1-3)]GlcNAc(b1-3)Gal(b1-4)[Fuc(a1-3)]GlcNAc; settings: glycan notation: IUPAC condensed, linker removed
# Procedure, shortened: as §1
# [6] = system: Fuc(a1-2)Gal(b1-4)[Fuc(a1-3)]GlcNAc(b1-3)Gal(b1-4)[Fuc(a1-3)]GlcNAc; settings: glycan notation: IUPAC condensed, linker removed
# Procedure, shortened: as §1
# [7] = system: Fuc(a1-2)Gal(b1-4)[Fuc(a1-3)]GlcNAc(b1-3)GalNAc; settings: glycan notation: IUPAC condensed, linker removed
# Procedure, shortened: as §1
# [8] = system: Fuc(a1-2)Gal(b1-4)[Fuc(a1-3)]GlcNAc; settings: glycan notation: IUPAC condensed, linker removed
# Procedure, shortened: as §1
# [9] = system: Fuc(a1-2)[Gal(a1-3)]Gal(b1-4)GlcNAc(b1-3)GalNAc; settings: glycan notation: IUPAC condensed, linker removed
# Procedure, shortened: as §1
# [10] = system: Fuc(a1-2)Gal(b1-4)[Fuc(a1-3)]GlcNAc(b1-2)Man(a1-3)[Fuc(a1-2)Gal(b1-4)[Fuc(a1-3)]GlcNAc(b1-2)Man(a1-6)]Man(b1-4)GlcNAc(b1-4)GlcNAc; settings: glycan notation: IUPAC condensed, linker removed
# Procedure, shortened: as §1
# [11] = system: Fuc(a1-2)[Gal(a1-3)]Gal(b1-4)Glc; settings: glycan notation: IUPAC condensed, linker removed
# Procedure, shortened: as §1
# [12] = system: Fuc(a1-2)[Gal(a1-3)]Gal(b1-4)GlcNAc(b1-2)Man(a1-3)[Fuc(a1-2)[Gal(a1-3)]Gal(b1-4)GlcNAc(b1-2)Man(a1-6)]Man(b1-4)GlcNAc(b1-4)[Fuc(a1-6)]GlcNAc; settings: glycan notation: IUPAC condensed, linker removed
# Procedure, shortened: as §1
# [13] = system: Fuc(a1-2)Gal6S(b1-4)Glc6S; settings: glycan notation: IUPAC condensed, linker removed
# Procedure, shortened: as §1
# [14] = system: Fuc(a1-2)Gal; settings: glycan notation: IUPAC condensed, linker removed
# Procedure, shortened: as §1
# [15] = system: Fuc(a1-2)Gal6S(b1-4)Glc; settings: glycan notation: IUPAC condensed, linker removed
# Procedure, shortened: as §1
# [16] = system: Fuc(a1-2)[Gal(a1-3)]Gal(b1-3)GlcNAc(b1-2)Man(a1-3)[Fuc(a1-2)[Gal(a1-3)]Gal(b1-3)GlcNAc(b1-2)Man(a1-6)]Man(b1-4)GlcNAc(b1-4)GlcNAc; settings: glycan notation: IUPAC condensed, linker removed
# Procedure, shortened: as §1
# [17] = system: Fuc(a1-2)Gal6S(b1-3)GlcNAc; settings: glycan notation: IUPAC condensed, linker removed
# Procedure, shortened: as §1
# [18] = system: Fuc(a1-2)[Gal(a1-3)]Gal(b1-4)GlcNAc(b1-3)[Fuc(a1-2)[Gal(a1-3)]Gal(b1-4)GlcNAc(b1-6)]GalNAc; settings: glycan notation: IUPAC condensed, linker removed
# Procedure, shortened: as §1
# [19] = system: Fuc(a1-2)Gal3S(b1-4)GlcNAc; settings: glycan notation: IUPAC condensed, linker removed
# Procedure, shortened: as §1
# [20] = system: Fuc(a1-2)[Gal(a1-4)]Gal(b1-4)GlcNAc; settings: glycan notation: IUPAC condensed, linker removed; mutation: R125K
# Procedure, shortened: as §1
# Avaren (Actinomycete K97), sequence (chain, as listed by the source): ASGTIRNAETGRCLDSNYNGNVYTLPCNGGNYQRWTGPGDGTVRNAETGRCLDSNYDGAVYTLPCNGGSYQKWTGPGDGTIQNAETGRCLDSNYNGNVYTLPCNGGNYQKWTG
# PILRb (Mus musculus), Q2YSF2, sequence (Q2YSF2 entry or part of it): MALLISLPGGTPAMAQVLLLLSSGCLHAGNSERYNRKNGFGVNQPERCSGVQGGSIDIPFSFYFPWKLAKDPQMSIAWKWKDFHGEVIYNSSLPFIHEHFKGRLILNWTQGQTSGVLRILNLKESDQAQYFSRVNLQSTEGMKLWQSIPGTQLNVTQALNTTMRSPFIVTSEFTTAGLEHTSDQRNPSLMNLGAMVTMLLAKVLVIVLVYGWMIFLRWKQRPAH
# PILRa (Mus musculus), Q2YSF3, sequence (Q2YSF3 entry or part of it): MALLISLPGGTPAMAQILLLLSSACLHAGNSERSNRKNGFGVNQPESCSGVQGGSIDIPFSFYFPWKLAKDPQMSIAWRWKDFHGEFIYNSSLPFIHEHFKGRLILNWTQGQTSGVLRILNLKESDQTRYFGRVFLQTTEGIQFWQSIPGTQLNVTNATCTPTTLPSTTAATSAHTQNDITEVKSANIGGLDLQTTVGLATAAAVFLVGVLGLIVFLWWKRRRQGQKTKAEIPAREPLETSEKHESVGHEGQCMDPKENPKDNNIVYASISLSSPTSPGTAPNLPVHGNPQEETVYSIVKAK
# Regenerating Gene IV (Homo sapiens), Q9BYZ8, sequence (Q9BYZ8 whole entry, looked up): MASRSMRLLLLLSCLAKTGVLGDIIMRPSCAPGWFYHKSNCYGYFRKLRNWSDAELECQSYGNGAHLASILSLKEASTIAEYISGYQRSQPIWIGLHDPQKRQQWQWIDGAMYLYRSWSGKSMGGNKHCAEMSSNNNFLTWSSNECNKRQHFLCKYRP
# CHI3L1 (Homo sapiens), P36222, sequence (P36222 whole entry): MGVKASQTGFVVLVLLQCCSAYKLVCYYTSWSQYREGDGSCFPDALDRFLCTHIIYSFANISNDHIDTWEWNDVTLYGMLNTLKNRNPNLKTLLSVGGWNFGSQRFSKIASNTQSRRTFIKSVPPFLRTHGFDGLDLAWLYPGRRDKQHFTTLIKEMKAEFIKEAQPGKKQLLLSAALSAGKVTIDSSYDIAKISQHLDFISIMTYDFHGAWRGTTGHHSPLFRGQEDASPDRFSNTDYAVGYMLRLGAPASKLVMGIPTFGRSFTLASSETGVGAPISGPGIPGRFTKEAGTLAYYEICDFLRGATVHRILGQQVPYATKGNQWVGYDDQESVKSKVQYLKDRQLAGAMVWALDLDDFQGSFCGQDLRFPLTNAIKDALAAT
# SRLC (Mus musculus), Q8VIF6, sequence (Q8VIF6 other isoform, or with tags, fused parts or gaps): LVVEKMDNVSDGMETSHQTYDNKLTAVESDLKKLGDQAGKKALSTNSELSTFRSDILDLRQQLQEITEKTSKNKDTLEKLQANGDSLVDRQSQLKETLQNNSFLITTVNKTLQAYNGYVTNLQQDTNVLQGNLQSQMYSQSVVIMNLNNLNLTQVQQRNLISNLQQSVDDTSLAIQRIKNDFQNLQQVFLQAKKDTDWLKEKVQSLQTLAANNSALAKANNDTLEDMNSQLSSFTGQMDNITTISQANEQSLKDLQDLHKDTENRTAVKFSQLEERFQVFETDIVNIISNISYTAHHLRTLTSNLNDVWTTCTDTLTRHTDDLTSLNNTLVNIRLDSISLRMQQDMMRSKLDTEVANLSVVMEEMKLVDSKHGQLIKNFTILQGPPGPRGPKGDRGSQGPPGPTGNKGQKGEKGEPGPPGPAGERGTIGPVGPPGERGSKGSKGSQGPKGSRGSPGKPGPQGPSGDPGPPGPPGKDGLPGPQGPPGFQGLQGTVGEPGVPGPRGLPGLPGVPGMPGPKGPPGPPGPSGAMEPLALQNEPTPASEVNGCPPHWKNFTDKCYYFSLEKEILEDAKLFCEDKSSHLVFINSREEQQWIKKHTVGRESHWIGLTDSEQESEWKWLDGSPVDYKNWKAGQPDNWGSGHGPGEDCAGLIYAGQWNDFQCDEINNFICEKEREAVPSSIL
# Neurocan (Homo sapiens), O14594, sequence (O14594 other isoform, or with tags, fused parts or gaps): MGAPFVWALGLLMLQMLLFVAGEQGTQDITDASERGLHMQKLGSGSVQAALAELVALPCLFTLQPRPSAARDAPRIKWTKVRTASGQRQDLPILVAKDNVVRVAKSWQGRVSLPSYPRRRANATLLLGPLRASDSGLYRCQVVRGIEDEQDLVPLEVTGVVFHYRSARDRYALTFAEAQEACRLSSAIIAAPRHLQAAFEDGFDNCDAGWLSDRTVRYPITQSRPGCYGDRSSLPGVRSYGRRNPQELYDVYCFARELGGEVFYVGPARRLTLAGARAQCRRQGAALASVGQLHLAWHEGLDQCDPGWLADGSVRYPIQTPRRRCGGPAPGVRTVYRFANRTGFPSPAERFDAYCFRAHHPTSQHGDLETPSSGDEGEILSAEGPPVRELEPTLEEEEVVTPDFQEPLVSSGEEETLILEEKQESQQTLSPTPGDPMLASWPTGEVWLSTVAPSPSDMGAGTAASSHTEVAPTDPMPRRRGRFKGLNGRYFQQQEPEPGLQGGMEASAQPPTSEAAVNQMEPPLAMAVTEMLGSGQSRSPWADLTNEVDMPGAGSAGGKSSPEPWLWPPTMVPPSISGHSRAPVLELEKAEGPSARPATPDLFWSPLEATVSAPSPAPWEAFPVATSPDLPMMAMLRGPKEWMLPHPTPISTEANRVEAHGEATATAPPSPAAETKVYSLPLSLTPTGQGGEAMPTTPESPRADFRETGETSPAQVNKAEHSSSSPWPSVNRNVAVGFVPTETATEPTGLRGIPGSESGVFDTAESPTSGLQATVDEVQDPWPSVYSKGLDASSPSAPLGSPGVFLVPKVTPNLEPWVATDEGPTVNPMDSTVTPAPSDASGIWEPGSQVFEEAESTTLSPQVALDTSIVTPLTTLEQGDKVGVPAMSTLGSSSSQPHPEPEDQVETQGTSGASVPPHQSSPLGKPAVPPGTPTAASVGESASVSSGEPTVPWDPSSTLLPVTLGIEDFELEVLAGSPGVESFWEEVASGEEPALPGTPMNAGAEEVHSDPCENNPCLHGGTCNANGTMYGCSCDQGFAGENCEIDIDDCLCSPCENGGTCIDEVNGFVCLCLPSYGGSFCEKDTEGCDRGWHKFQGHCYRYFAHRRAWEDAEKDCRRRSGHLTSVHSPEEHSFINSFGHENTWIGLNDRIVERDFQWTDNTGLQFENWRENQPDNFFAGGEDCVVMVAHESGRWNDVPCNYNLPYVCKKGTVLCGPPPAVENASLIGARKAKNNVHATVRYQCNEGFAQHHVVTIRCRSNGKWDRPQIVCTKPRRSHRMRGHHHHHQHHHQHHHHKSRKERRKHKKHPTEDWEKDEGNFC
# 6RG (Lolium perenne), sequence (chain, as listed by the source): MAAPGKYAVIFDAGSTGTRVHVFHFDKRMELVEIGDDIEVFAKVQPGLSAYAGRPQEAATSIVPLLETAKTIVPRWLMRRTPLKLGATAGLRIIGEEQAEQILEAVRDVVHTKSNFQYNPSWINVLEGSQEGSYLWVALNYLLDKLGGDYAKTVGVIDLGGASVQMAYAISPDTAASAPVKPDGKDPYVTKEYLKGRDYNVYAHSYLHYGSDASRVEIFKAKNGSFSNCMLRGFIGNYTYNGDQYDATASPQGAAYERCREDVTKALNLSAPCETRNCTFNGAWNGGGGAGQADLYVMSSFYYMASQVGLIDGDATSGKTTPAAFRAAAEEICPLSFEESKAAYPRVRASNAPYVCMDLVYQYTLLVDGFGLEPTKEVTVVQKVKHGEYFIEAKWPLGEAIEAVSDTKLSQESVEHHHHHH
# wLAT-1A (Homo sapiens), Q01650, sequence (Q01650 whole entry): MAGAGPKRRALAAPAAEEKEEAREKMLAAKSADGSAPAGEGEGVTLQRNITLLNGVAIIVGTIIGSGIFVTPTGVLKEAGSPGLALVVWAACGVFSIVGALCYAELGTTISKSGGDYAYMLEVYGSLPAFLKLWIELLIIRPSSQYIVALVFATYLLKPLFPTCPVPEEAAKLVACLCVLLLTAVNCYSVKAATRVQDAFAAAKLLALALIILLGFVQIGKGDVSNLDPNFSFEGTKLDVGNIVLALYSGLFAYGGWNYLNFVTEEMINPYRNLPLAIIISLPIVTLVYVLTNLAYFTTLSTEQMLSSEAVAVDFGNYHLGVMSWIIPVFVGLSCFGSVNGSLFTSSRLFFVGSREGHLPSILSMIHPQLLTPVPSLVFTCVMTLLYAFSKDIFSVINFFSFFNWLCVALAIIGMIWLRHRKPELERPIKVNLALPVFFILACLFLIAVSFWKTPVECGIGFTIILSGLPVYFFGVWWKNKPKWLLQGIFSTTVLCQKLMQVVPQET
# 6RG (Lolium perenne), B9U140, sequence (B9U140 entry or part of it): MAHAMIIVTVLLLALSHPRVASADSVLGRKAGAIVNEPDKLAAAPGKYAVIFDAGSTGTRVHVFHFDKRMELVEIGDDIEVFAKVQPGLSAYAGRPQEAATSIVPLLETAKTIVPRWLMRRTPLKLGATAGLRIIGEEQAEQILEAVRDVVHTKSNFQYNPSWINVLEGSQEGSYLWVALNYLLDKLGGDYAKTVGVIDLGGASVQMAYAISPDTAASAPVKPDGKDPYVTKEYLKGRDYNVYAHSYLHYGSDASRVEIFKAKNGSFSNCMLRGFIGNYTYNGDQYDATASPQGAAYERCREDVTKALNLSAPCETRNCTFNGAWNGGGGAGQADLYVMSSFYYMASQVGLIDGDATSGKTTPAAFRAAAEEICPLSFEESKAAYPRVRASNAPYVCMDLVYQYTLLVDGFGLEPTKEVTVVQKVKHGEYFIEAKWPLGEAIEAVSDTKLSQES
# Aggrecan (Rattus norvegicus), NP_071526, sequence (chain, as listed by the source): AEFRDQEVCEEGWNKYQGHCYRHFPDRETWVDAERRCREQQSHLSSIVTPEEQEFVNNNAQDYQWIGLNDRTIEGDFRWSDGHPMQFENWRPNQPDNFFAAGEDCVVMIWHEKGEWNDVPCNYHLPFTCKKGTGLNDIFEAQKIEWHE
substance,measurement,setting,value
"Neurocan (Homo sapiens), O14594",glycan array binding signal (z-score),[1],2.6
same,glycan array binding signal (z-score),[2],0.513
"SRLC (Mus musculus), Q8VIF6",glycan array binding signal (z-score),[3],-0.208
same,glycan array binding signal (z-score),[4],-0.233
"wLAT-1A (Homo sapiens), Q01650",glycan array binding signal (z-score),[3],-0.807
"PILRa (Mus musculus), Q2YSF3",glycan array binding signal (z-score),[5],-0.134
same,glycan array binding signal (z-score),[6],1.82
same,glycan array binding signal (z-score),[7],1.77
same,glycan array binding signal (z-score),[8],-0.097
same,glycan array binding signal (z-score),[9],-0.185
same,glycan array binding signal (z-score),[2],0.044
"PILRb (Mus musculus), Q2YSF2",glycan array binding signal (z-score),[10],2.37
same,glycan array binding signal (z-score),[1],0.151
same,glycan array binding signal (z-score),[7],11.4
same,glycan array binding signal (z-score),[8],-0.235
same,glycan array binding signal (z-score),[11],-0.137
same,glycan array binding signal (z-score),[2],3.94
"CHI3L1 (Homo sapiens), P36222",glycan array binding signal (z-score),[12],-0.116
same,glycan array binding signal (z-score),[2],-0.1
"Regenerating Gene IV (Homo sapiens), Q9BYZ8",glycan array binding signal (z-score),[13],3.23
same,glycan array binding signal (z-score),[14],0.024
Avaren (Actinomycete K97),glycan array binding signal (z-score),[8],-0.134
same,glycan array binding signal (z-score),[15],-0.124
same,glycan array binding signal (z-score),[16],-0.036
6RG (Lolium perenne),glycan array binding signal (z-score),[6],-0.204
same,glycan array binding signal (z-score),[14],-0.033
"Aggrecan (Rattus norvegicus), NP_071526",glycan array binding signal (z-score),[4],-0.088
MpAFP RI GFP (Marinomonas primoryensis),glycan array binding signal (z-score),[17],-0.023
same,glycan array binding signal (z-score),[18],-0.23
"6RG (Lolium perenne), B9U140",glycan array binding signal (z-score),[13],0.291
"Siglec-8 (Homo sapiens), Q9NYZ4",glycan array binding signal (z-score),[19],-0.157
same,glycan array binding signal (z-score),[17],0.008
same,glycan array binding signal (z-score),[13]; mutation: R125K,-0.235
same,glycan array binding signal (z-score),[18]; mutation: R125K,2.31
same,glycan array binding signal (z-score),[11],0.008
same,glycan array binding signal (z-score),[20],-0.066
